Assay outcomes from PubChem BioAssay.
TDP1 cell CPT: DT40-hTDP1 cell growth loss with CPT; Potency, µM (titrated, usually from 46.2 µM), inactives show top-dose activity change, negative = growth inhibition, hits mostly inhibitors; 420,000 tested, 12% active; chicken DT40 Tdp1-/-;hTDP1 cells + 20 nM CPT, ATP luminescence, 48 h; AID 686979; also: potency is read from the fitted curve at half-maximal effect; nearly all actives have a fitted effect of over 55% in size
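Chicken DT40 Tdp1-/- cells complemented with human TDP1, 400 cells/well, exposed to compounds plus 20 nM camptothecin for at least 48 h at 37 C; viability read as ATP content by CellTiter-Glo luminescence.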
DT40 TDP1 no CPT: qHTS for Inhibitors of human tyrosyl-DNA phosphodiesterase 1 (TDP1): qHTS in cells in absence of CPT. Potency, µM (doses to about 46.2 µM), for inactives: at the top dose activity change, negative = growth inhibition, most hits filed as inhibitors. 420,000 tested, 15% active. DT40 Tdp1-/- hTDP1 cells, no CPT, ATP luminescence, 48 h; also: potency is read from the fitted curve at half-maximal effect; nearly all actives have a fitted effect of over 55% in size
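Growth of hTDP1-complemented DT40 Tdp1-knockout cells is measured by ATP luminescence after at least 48 hr compound exposure at 37 °C, with DMSO substituting for the 20 nM CPT used in the parallel screen.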
HT1080-NT tox: kills 2HG-producing HT-1080-NT fibrosarcoma cells. HT-1080-NT fibrosarcoma viability, CellTiter-Glo ATP luminescence, 48 h. Potency, µM (titrated, usually from 46.1 µM), without a hit: at the top dose activity, negative = less viability, usual class: cytotoxic. 360,000 tested, 1.6% active;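 also: NT is the 2HG producing partner of a matched IDH1 knockdown line; potency is read from the fitted curve at half-maximal effect; 0% = DMSO-treated cells and -100% = media-only wells without cells; nearly all actives have a fitted effect of over 55% in size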
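Luminescent CellTiter-Glo readout after 48 hours of compound exposure at 37 degrees C defined viability of HT-1080-NT cells. Activity was normalized to DMSO wells and cell-free media wells; concentration-response curves were fitted and assigned curve classes.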
IL1B secr inh: inflammasome signaling inhibition, IL-1 beta readout | AID 743279 | 360,000 tested, 4.7% active | activity change, % at 57.5 µM | THP-1 LPS/ATP IL-1B secretion, AlphaLISA, 16 h; active compounds read low; in the data active = activity change below about -50%; inconclusive = mostly about -30% to -49%
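THP-1 cells pretreated 1 hr with compounds (up to 57.5 uM final), then stimulated with LPS (250 ng/mL final) plus ATP (1.25 mM final); secreted IL-1B measured by AlphaLISA after 16 hr, decreased signal indicating inhibition.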
HT1080 IDH1KD tx: kills HT-1080 cells with IDH1 knockdown; HT-1080 IDH1 knockdown viability, ATP luminescence, 48 h; Potency, µM (highest dose often 46.1 µM), for inactives: top-dose activity, negative = toxicity, hits mostly cytotoxic; 360,000 tested, 2% active; AID 686971;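 also: potency is read from the fitted curve at half-maximal effect; 0% = DMSO wells and -100% = cell-free medium wells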
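Knockdown cells (IDH1KD HT-1080) received compounds 2 h after plating at 750 cells/well and were kept 48 h at 37 °C in 5% FBS RPMI. A CellTiter-Glo luminescence read gave % activity for curve fitting.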
ELG1 repair inh: blocks ELG1-dependent DNA repair in HEK293T cells; HEK293T ELG1-luciferase reporter, luminescence, 16 h; DNA damage induced by 5-fluorouridine; Potency, µM (top dose mostly 46.1 µM), inactives show at the top dose activity change, negative = inhibition, most hits filed as inhibitors; 330,000 tested, 2.3% active; also: potency is read from the fitted curve at half-maximal effect; nearly all actives have a fitted effect of over 55% in size
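HEK293T cells expressing luciferase-tagged ELG1 (2,000/well) received 5-Fluorouridine plus compound or DMSO for 16 hr at 37 °C. Luciferase was read by ONE-Glo luminescence after 30 min at room temperature.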
* hit, by the source's call; ? = inconclusive; . = not tested or not shown. A selection: hits, their analogues and other compounds. The true share with any hit is near 19%. Unless noted, calls follow the shape of the dose curve; as a rule, active = well fitted curve in the direction sought with a large enough effect; inconclusive = small, poorly fitted or top-dose-only effect, or another doubt; inactive = no such curve, though single readings can be large; an effect the other way counts as inactive or inconclusive. Unless noted, % is scaled to controls: 0 for no effect and ±100 for the full control effect.

SMILES	TDP1 cell CPT	DT40 TDP1 no CPT	HT1080-NT tox	IL1B secr inh	HT1080 IDH1KD tx	ELG1 repair inh
Cc1cc(C)nc(SC(C)CNS(=O)(=O)c2ccccc2)n1 (stereo unspecified)	3.9%	10.1%	21.0%	0.0	14.1%	11.1%
Oc1cc2c(cc1O)[C@@H](c1ccccc1)CNCC2	?	?	?	16.6	?	11.3%
Oc1ccc(-c2nc3c4c(ncn3n2)-c2ccccc2CC42CCCC2)cc1	14.6µM*	16.4µM*	11.5%	-0.5	17.2%	?
OC[C@H]1O[C@@H](n2cnc3c(NCc4ccco4)ncnc32)[C@H](O)[C@@H]1O	2.31µM*	2.06µM*	5.8µM*	73.5	6.51µM*	.
COC(=O)N/N=C\c1ccccc1OC/C=C/c1ccccc1	?	?	?	-64.6*	?	?
C[n+]1cccc(C2C(C#N)=C(N)Oc3c2ccc2ccccc32)c1 (stereo unspecified)	?	?	11.6µM*	41.2	14.6µM*	-7.1%
CN(Cc1ccc(Cl)cc1Cl)C(=O)C1CSC2(C)CCC(=O)N12 (stereo unspecified)	13µM*	16.4µM*	-14.6%	4.1	-14.1%	.
COc1ccc2c(ccc[n+]2[O-])c1	-3.5%	7.4%	7.3%	2.0	-1.1%	.
CC1(C)Cc2c(sc(NC(=O)COc3ccccc3)c2C#N)C(C)(C)N1	?	-28.0%	-14.5%	-5.6	1.8%	0.0%
CC(=O)c1ccc(N2CCN(C(=O)/C=C/c3ccc(S(=O)(=O)N4CCOCC4)cc3)CC2)cc1	18.4µM*	14.6µM*	-11.8%	13.5	-5.6%	?
C/C(=N\NC(=S)NC(C)C)c1ccc2c(c1)OCCO2	1.3µM*	6.51µM*	10.0%	-79.2*	-3.0%	-11.9%
COc1cc2c(cc1OC)CN(Cc1ccc(OC)c(C)c1OC)CC2	29.1µM*	20.6µM*	-24.2%	-11.8	-25.1%	-1.0%
OC[C@@H]1CN(Cc2ccccc2)C[C@H](n2ccc3c(N4CCCC4)ncnc32)O1	-6.9%	?	11.6%	-55.8*	25.9%	.
CC(C)c1ccc(/C=N/NC(=O)c2nnn(-c3nonc3N)c2CSC2=NCCS2)cc1	?	20.6µM*	-13.2%	-86.9*	?	?
COC(=O)Nc1ccc(S(=O)(=O)N2CCC(C(=O)NCc3ccc4c(c3)OCO4)CC2)cc1	-18.0%	-15.5%	-3.0%	12.1	1.3%	?
Cc1ccccc1-c1cc(N2CCNCC2)ncn1	-8.8%	-5.3%	.	.	.	.
CC1(C)CC(=O)C2=C(C1)N(c1ccccc1)C(N)=C(C#N)C2c1ccccc1 (stereo unspecified)	-12.6%	-28.8%	4.6%	-50.0*	1.7%	-11.1%
O=C(N/N=C/C=C/c1ccccc1)C1CC1c1ccccc1 (stereo unspecified)	18.4µM*	11.6µM*	-28.0%	-11.3	?	5.3%
O=C(c1cc2cc(F)ccc2[nH]1)N1CCCC(Nc2ccc(F)cc2)C1 (stereo unspecified)	14.6µM*	?	-27.8%	0.9	?	1.0%
COC(=O)c1ccccc1NC(=O)/C=C/c1cc(OC)c(OC)c(OC)c1	20.6µM*	20.6µM*	-4.4%	-84.6*	-7.8%	?
Cc1ccc(NC(=O)Cn2cc(S(=O)(=O)N3CCCC3)c(S(=O)(=O)N3CCCC3)c2)cc1F	-16.0%	-14.5%	.	.	.	.
COc1ccc(NC(=S)NNC(=O)Cn2nc(C(F)F)cc2C(F)F)cc1	-10.7%	-12.2%	6.7%	0.0	8.5%	3.2%
Cc1ccc(-c2csc(N3CCN(CCCn4c(-c5ccncc5)nc5ccccc54)CC3)n2)cc1	5.8µM*	3.66µM*	?	3.3	?	?
O=C(NC1=NCCS1)c1cccc(OC(F)F)c1	-4.5%	15.4%	-1.3%	-2.5	2.2%	?
COc1cccc(Oc2nc3ncn(Cc4ccccc4)c3c(=O)n2C)c1	-19.7%	-24.6%	-11.1%	12.0	-13.5%	0.5%
SMILES	TDP1 cell CPT	DT40 TDP1 no CPT	HT1080-NT tox	IL1B secr inh	HT1080 IDH1KD tx	ELG1 repair inh
Cc1c(C(=O)N2CCCCC2)sc(NC(=O)C23CC4CC(CC(C4)C2)C3)c1C#N	?	18.4µM*	12.4%	-8.0	8.1%	.
CCn1nnnc1SCC(=O)Nc1cc(OC)cc(OC)c1	16.4µM*	?	-7.7%	10.4	-4.1%	2.9%
C[C@@H]1CN([C@H](C)CO)C(=O)CCCn2nncc2CO[C@H]1CN(C)S(=O)(=O)c1ccc(Oc2ccccc2)nc1	-5.4%	-9.7%	-3.3%	-19.2	2.1%	.
CCOC(=O)c1ccc(NC(=O)c2cc3c(n(-c4ccc(C)cc4)c2=O)CC(C)(C)CC3=O)cc1	-4.8%	?	.	.	.	.
COc1ccc(CN(C)CC(=O)Nc2ccc(Cl)cc2C(F)(F)F)c(OC)c1	20.6µM*	16.4µM*	-8.9%	-12.6	-13.4%	-6.1%
CN(CCc1ccccc1)C(=O)c1ccc(NC(=O)Cc2ccc(NC(=O)C3CCCN(C(=O)CCc4ccccc4)C3)cc2)cc1 (stereo unspecified)	13µM*	10.3µM*	-19.9%	8.9	?	.
N#Cc1ccc(Cl)cc1NC(=O)CSc1nc2nc(-c3cccs3)cc(C(F)(F)F)c2c(=O)[nH]1	.	.	.	.	.	-4.9%
COc1cccc(-c2cnc3c(NC=O)cc(-c4ccoc4)cn23)c1	13µM*	14.6µM*	-10.3%	60.8	-8.8%	.
COc1ccc(-c2cc(C)no2)cc1S(=O)(=O)N1CCN(c2ccc([N+](=O)[O-])cc2)CC1	?	0.2%	-4.1%	30.8	-8.3%	-19.8%
COc1ccc(C2Oc3ccccc3C3=C2C(c2cccs2)n2ncnc2N3)cc1 (stereo unspecified)	20.6µM*	23.1µM*	?	-15.0	8.2µM*	?
